The record followed here is the supplement of paper PMC10338343.

Experiment [1] deals with MILI (PIWIL2) piRISC loaded with L1MC piRNA (26 nt). The experiment in a line: pre-steady-state target cleavage rate (min^-1); guide: L1MC piRNA 5'p-UAACUAAAUACUAUGCAAGCUGUAGG; higher = faster piRNA-guided slicing of the target. In short, it runs like this: (§1)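 A transcribed, DNA-blocked target RNA library (0.1 nM) and 1 nM active affinity-purified piRISC bearing one synthetic guide were incubated in HEPES–potassium acetate buffer at 33 °C for 0–8 or 0–960 min, either with or without 500 nM GTSF1 partner protein. Uncleaved targets were sequenced, normalised to depth and to weakly complementary targets, and pooled over three trials, with k3 capped at 0.0001 min^-1. The pre-steady-state cleavage rate was derived with a burst-and-steady-state fit.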

Experiment [2] relates to EfPiwi piRISC loaded with L1MC piRNA (26 nt). The experiment in a line: pre-steady-state target cleavage rate (min^-1); auxiliary factor: 500 nM Ephydatia muelleri Gtsf1; guide: L1MC piRNA 5'p-UAACUAAAUACUAUGCAAGCUGUAGG; MIWI and MILI are mouse PIWI proteins and EfPiwi is from a freshwater sponge; tags in brackets are library labels; higher = faster piRNA-guided slicing of the target. In short, it runs like this:
as §1

The mark [3] stands for this setting: auxiliary factor: 500 nM mouse GTSF1.

± gives the standard deviation. A value given as a limit tells only on which side of the number the result lay.

As for UCCUGGAUCAGCUUGCAUAGUAUAUAGUAA, the “pre-steady-state target cleavage rate” value in experiment [1] (setting [3]) was determined as 0.189 ± 0.019; in experiment [2] it was 0.00291 ± 0.0023.
On to UCCUGCAACAGCUUGCAUAGUAUUUACAAA, for which the “pre-steady-state target cleavage rate” value in experiment [1] (setting [3]) was found to be 0.232 ± 0.053; in experiment [2] it was 0.00305 ± 0.0022.
For UCCUGGAACAGCUUGGAUAGUAUUAAGUUA, in that order: 0.186 ± 0.033 and 0.00405 ± 0.0034.
On to UCCUCCUACAGCUUGCAUAGUAUUAGUUA, for which the results for the “pre-steady-state target cleavage rate” value in experiment [1] (setting [3]) and in experiment [2] were 0.273 ± 0.024 and 0.00402 ± 0.0027, respectively.
As for UCCUGGAUCAGCUAGCAUAGUAUUUAGAAA, the “pre-steady-state target cleavage rate” value came to 0.139 ± 0.016 in experiment [1] (setting [3]) and 0.0036 ± 0.0022 in experiment [2].
For UCCUGCUACAGCUUGCAUAGUAUUAUCUAA the same measures were 0.0551 ± 0.014 and 0.00395 ± 0.0027.
For UCCUGGUUCAGCUUGCAUAGUAUUUAGAAA the same measures were 0.114 ± 0.022 and 0.00471 ± 0.003.
For UCCUGGAUGUGCUUGCAUAGUAUUUAUUA, the “pre-steady-state target cleavage rate” value came to 0.00911 ± 0.0051 in experiment [1] (setting [3]) and 0.00271 ± 0.0022 in experiment [2].
For UCCUGGUACAGCUUGCAUAGUAUUUACAUA, in that order: 0.0411 ± 0.014 and 0.0038 ± 0.0029.
On to UCCUCCUACAGCUUGCAUAGUAUAUUCAAA, for which the “pre-steady-state target cleavage rate” value turned out to be 0.125 ± 0.025 in experiment [1] (setting [3]) and 0.00316 ± 0.0027 in experiment [2].
UCCUGCUACAGGAUGCAUAGUAUUUAGAAA: the “pre-steady-state target cleavage rate” value in experiment [1] (setting [3]) amounted to 0.0163 ± 0.0074; in experiment [2], 0.00248 ± 0.0014.
With UCCUCCUACAGCUUGCUUAGAAUUUAGUUA, the results for the “pre-steady-state target cleavage rate” value in experiment [1] (setting [3]) and in experiment [2] were 0.0487 ± 0.011 and 0.00419 ± 0.002, respectively.
For UCCUGCUACAGCUUGCAAAGUAUUUAGAAA, in that order: 0.159 ± 0.033 and 0.00352 ± 0.002.
As for UCCUGGAUCAGCUUCCAUAGUAUUUAGUUA, the “pre-steady-state target cleavage rate” value stood at 0.0318 ± 0.0085 in experiment [1] (setting [3]) and 0.00321 ± 0.0017 in experiment [2].
As for UCCUGGAACAGCAAGCAUAGUAUUUAGAAA, the “pre-steady-state target cleavage rate” value in experiment [1] (setting [3]) is 0.162 ± 0.025; in experiment [2] it was 0.00309 ± 0.002.
On to UCCUGGAACAGCUUGGAUAGUAUUUAGAAA, for which the “pre-steady-state target cleavage rate” value in experiment [1] (setting [3]) was determined as 0.0385 ± 0.012; in experiment [2], 0.00373 ± 0.0019.
UCCUGGAUCACGAUGCAUAGUAUUUAGUAA: the entries for the “pre-steady-state target cleavage rate” value in experiment [1] (setting [3]) and in experiment [2] were 0.173 ± 0.016 and 0.00397 ± 0.0033, respectively.
Turning to UCCUCCUACAGCUAGCAUAGUAUUUAGAAA, the “pre-steady-state target cleavage rate” value stood at 0.113 ± 0.021 in experiment [1] (setting [3]) and 0.00378 ± 0.0016 in experiment [2].
For UCCUGGAUGACCUAGCAUAGUAUUUAGUUA, in that order: 0.0953 ± 0.022 and 0.0121 ± 0.0072.
For UCCUGGAACAGCUUGCAUAGUUAUUAGUUA the same measures were 0.0369 ± 0.0099 and 0.00251 ± 0.0017.
UCCUCCUACAGCUUGCAUAGUAUAAAGAAA: the “pre-steady-state target cleavage rate” value in experiment [1] (setting [3]) is 0.0951 ± 0.023; in experiment [2], 0.00289 ± 0.0018.
For UCCUGGAUCAGCUUGCAUAGUAUUAAGAUA, in that order: 0.0716 ± 0.025 and 0.006 ± 0.0032.
For UCCUGGAUGUGCUUCCAUAGUAUUUAGUUA, in that order: 0.0271 ± 0.0077 and 0.00277 ± 0.0019.
With UCCUGGUACACCUUGCAUAGUAUUUAGAUA, the “pre-steady-state target cleavage rate” value came to 0.0475 ± 0.016 in experiment [1] (setting [3]) and 0.00278 ± 0.0024 in experiment [2].
For UCCUCCAACAGCUUGCAUAGAAUUUAGUUA the same measures were 0.07 ± 0.014 and 0.00468 ± 0.0016.
For the sequence UCCUGGAUCAGCUUGCAUAGUAUUUACAUA, the “pre-steady-state target cleavage rate” value in experiment [1] (setting [3]) is 0.0335 ± 0.0081; in experiment [2], 0.00271 ± 0.0021.
As to UCCUGCUACAGCUUGCAUAGUAUGUUAGUUA, the figures for the “pre-steady-state target cleavage rate” value in experiment [1] (setting [3]) and in experiment [2] were 0.164 ± 0.036 and 0.00247 ± 0.002, respectively.
UCCUCCUACAGCUUGCAUUGUAUUUACAAA: the results for the “pre-steady-state target cleavage rate” value in experiment [1] (setting [3]) and in experiment [2] were 0.0269 ± 0.0098 and 0.00314 ± 0.003, respectively.
For the sequence UCCUGGAUGACCUUGCAUAGUAUUUAGAUA, the results for the “pre-steady-state target cleavage rate” value in experiment [1] (setting [3]) and in experiment [2] were 0.115 ± 0.034 and 0.00355 ± 0.0027, respectively.
As for UCCUGCUACAGCUUGCAUAGUCUUUAGUUA, the “pre-steady-state target cleavage rate” value in experiment [1] (setting [3]) amounted to 0.122 ± 0.019; in experiment [2] it was 0.00416 ± 0.001.
For UCCUGGAUCAGCUUGGAUAGUAUUUAGAAA the same measures were 0.0109 ± 0.0051 and 0.00249 ± 0.0024.
On to UCCUGGAUGUCGAACCAUAGUAUUUAGUCA, for which the “pre-steady-state target cleavage rate” value in experiment [1] (auxiliary factor: none (no GTSF1)) and in experiment [2] was < 0.0001 each time.
Regarding UCCUGCUAGAGCUUGCAUAGUAUUUACAAA, the “pre-steady-state target cleavage rate” value in experiment [1] (setting [3]) is 0.146 ± 0.039; in experiment [2], 0.00266 ± 0.0021.
For UCCUGCUACAGCUUGCAUAGUAUUAUGUUA, in that order: 0.231 ± 0.047 and 0.00406 ± 0.002.
UCCUGGAUCAGCUUGCAUACUAUUAAGUUA: the “pre-steady-state target cleavage rate” value turned out to be 0.0204 ± 0.0077 in experiment [1] (setting [3]) and 0.00253 ± 0.0023 in experiment [2].
For UCCUCCUACAGCUUGCAUAGUAUUAACAAA, in that order: 0.11 ± 0.023 and 0.00454 ± 0.0033.
Consider UCCUGGUACAGCUUGCAUAGUUAUUAGUAA, for which the entries for the “pre-steady-state target cleavage rate” value in experiment [1] (setting [3]) and in experiment [2] were 0.01 ± 0.0044 and 0.00807 ± 0.0043, respectively.
For the sequence UCCUCCUACAGCUUGCAUAGUAAAAAGUAA, the “pre-steady-state target cleavage rate” value was determined as 0.0657 ± 0.019 in experiment [1] (setting [3]) and 0.00344 ± 0.0029 in experiment [2].
For UCCUGCUAGAGCUUGCAUAGUAUUUAGAAA the same measures were 0.205 ± 0.042 and 0.00419 ± 0.0022.
For UCCUCCUACAGCUUGCAUAGUUUUUUGUUA, in that order: 0.0587 ± 0.013 and 0.00441 ± 0.0026.
Regarding UCCUCCUACAGCUUGCAAAGUAUUUAGAAA, the results for the “pre-steady-state target cleavage rate” value in experiment [1] (setting [3]) and in experiment [2] were 0.0823 ± 0.015 and 0.00344 ± 0.0017, respectively.
For UCCUCCUACAGCUUGCAUAGUAAUUAGAAA, in that order: 0.127 ± 0.032 and 0.00474 ± 0.0026.
For UCCUCCUACAGCUUGCAUAGUAUUUAGUGUA, in that order: 0.158 ± 0.027 and 0.00735 ± 0.0033.
For UCCUCCUACAGCUUGCAAAGUAUUUUCAAA, in that order: 0.0849 ± 0.023 and 0.00286 ± 0.0028.
With UCCUCCUACACCUUCCAUAGUAUUUAGUUA, the “pre-steady-state target cleavage rate” value in experiment [1] (setting [3]) came out at 0.0308 ± 0.014; in experiment [2], 0.00329 ± 0.0018.
